Test results as given in PubChem BioAssay (Tox21).
Inconclusive results are not listed. Entries that show only a call come without a potency. Calls of active or inactive are those of the source. Unless noted, calls follow the shape of the dose curve; as a rule, active = well fitted curve in the direction sought with a large enough effect in the repeat runs; inconclusive = weak or mixed curves; inactive = no such curve, though single readings can be large; an effect the other way counts as inactive or inconclusive.

Tests used:
[1] = qHTS assay to identify aromatase inhibitors - cell viability counter screen (AID 743084);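 also: cells stimulated with testosterone during compound exposure; nearly all actives have a fitted effect of over 55% in size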
[2] = qHTS assay to identify small molecule that activate the aryl hydrocarbon receptor (AhR) signaling pathway - cell viability counter screen (AID 743086);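 also: HepG2 liver cells carrying the AhR DRE luciferase reporter; series mostly up to about 70 µM; nearly all actives have a fitted effect of over 45% in size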
Summary of the method: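 HepG2-AhR-luc (HG2L7.5c1) cells, 4000/well, were preincubated 5 h at 37C, exposed to compound in qHTS format for 24 hr at 37C, then given CellTiter-Fluor for 30 min; viability was read as fluorescence in the reporter wells.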

[3] = target: Peroxisome proliferator-activated receptor gamma (Homo sapiens) (UniProt P37231); assay: qHTS assay to identify small molecule agonists of the peroxisome proliferator-activated receptor gamma (PPARg) signaling pathway (AID 743094; active = well fitted activation curve with a large enough effect in the signal ratio in the repeat runs, not every such curve was filed as active; the % refers to the signal ratio)
Summary of the method: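 Cells from the PPARg UAS-bla HEK293H line are plated and incubated 5 h at 37C. Compounds in DMSO are pinned in and left 17 h at 37C. LiveBLAzer B/G substrate is then added for 1 h at room temperature before fluorescence is measured.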

[4] = target: Peroxisome proliferator-activated receptor gamma (Homo sapiens) (UniProt P37231); assay: qHTS assay to identify small molecule antagonists of the peroxisome proliferator-activated receptor gamma (PPARg) signaling pathway (AID 743191; calls by dose curve; also: series mostly up to about 63 µM; nearly all actives have a fitted effect of over 30% in size)
Summary of the method: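 GeneBLAzer PPARg UAS-bla HEK293H cells carrying a UAS-driven beta-lactamase reporter were plated at 3000 cells/well, preincubated 5 h at 37C, then given compound for 17 h at 37C; LiveBLAzer B/G FRET substrate was read after 1 h at room temperature.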

[5] = qHTS assay to identify small molecule antagonists of the peroxisome proliferator-activated receptor gamma (PPARg) signaling pathway - cell viability counter screen (AID 743194); also: nearly all actives have a fitted effect of over 55% in size
Summary of the method: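 PPARg-UAS-bla HEK293H cells were plated, rested 5 h at 37 C, then treated with compounds plus rosiglitazone (50 nM final) for 17 h at 37 C; viability was then read by CellTiter-Glo luminescence after 30 min at room temperature.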

[6] = qHTS assay for small molecule agonists of the antioxidant response element (ARE) signaling pathway - cell viability counter screen (AID 743203; calls by dose curve; also: nearly all actives have a fitted effect of over 55% in size)
Summary of the method: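 Cytotoxicity was tested in parallel with the ARE reporter screen. ARE-bla HepG2 cells were exposed to compounds for 16 hrs, and viability was taken from CellTiter-Glo luminescence.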

[7] = qHTS assay for small molecule activators of the heat shock response signaling pathway - cell viability counter screen (AID 743209); also: nearly all actives have a fitted effect of over 50% in size
Summary of the method: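 Cytotoxicity counter screen run in parallel with the HSE beta-lactamase reporter, using the same wells. HeLa HSE-bla cells received compound for 5 h at 37 C; ATP-based CellTiter-Glo luminescence was measured after 30 min at room temperature.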

[8] = qHTS assay for small molecule activators of the heat shock response signaling pathway (AID 743210; active = well fitted activation curve with a large enough effect in the signal ratio in the repeat runs, with a control signal flat, not every such curve was filed as active; the % refers to the signal ratio;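 also: HeLa cells with beta-lactamase reporter driven by heat shock elements; series mostly up to about 63 µM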)
Summary of the method: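 Activation of heat shock element-controlled beta-lactamase expression is measured in HeLa cells by LiveBLAzer FRET fluorescence, with compound exposure lasting 5 h at 37 C and substrate loading 2.5 h at room temperature.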

[9] = qHTS assay to identify small molecule agonists of the peroxisome proliferator-activated receptor delta (PPARd) signaling pathway - cell viability counter screen (AID 743211); also: nearly all actives have a fitted effect of over 55% in size
Summary of the method: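 PPARd-bla HEK293H cells (3000/well) were pre-incubated 5 h at 37 C, then exposed to compound for 17 h at 37 C. After 2 h with LiveBLAzer substrate, CellTiter-Glo was added to the same wells; luminescence read after 30 min at room temperature.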

[10] = target: Peroxisome proliferator-activated receptor delta (Homo sapiens) (UniProt Q03181); assay: qHTS assay to identify small molecule agonists of the peroxisome proliferator-activated receptor delta (PPARd) signaling pathway (AID 743212; calls by dose curve)
Summary of the method: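 Cells expressing a UAS-driven beta-lactamase reporter (PPARd-bla HEK293H) were given test compounds after a 5 h settle and kept at 37 C. Reporter activity was then measured as FRET fluorescence using LiveBLAzer B/G substrate.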

[11] = qHTS assay to identify small molecule antagonists of the peroxisome proliferator-activated receptor delta (PPARd) signaling pathway - cell viability counter screen (AID 743213); also: nearly all actives have a fitted effect of over 50% in size
Summary of the method: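 PPARd-bla HEK293H cells (3000/well) got compound plus 300 nM L165041 agonist for 17 h at 37 C. Viability in the same wells came from CellTiter-Glo luminescence after 30 min at room temperature.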

[12] = target: Peroxisome proliferator-activated receptor delta (Homo sapiens) (UniProt Q03181); assay: qHTS assay to identify small molecule antagonists of the peroxisome proliferator-activated receptor delta (PPARd) signaling pathway (AID 743215; active = well fitted inhibition curve with a large enough effect in the signal ratio in the repeat runs, not every such curve was filed as active; the % refers to the signal ratio;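 also: cells stimulated with agonist L165041 at 300 nM final during compound exposure; series mostly up to about 62 µM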)
Summary of the method: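 Cells: HEK293H with a UAS-driven beta-lactamase reporter responsive to PPARd. Compounds were co-added with L165041 (300 nM, final) and incubated 17 h at 37 C before a 2 h room-temperature FRET substrate step and fluorescence reading.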

[13] = qHTS assay to identify small molecule agonists of the farnesoid-X-receptor (FXR) signaling pathway - cell viability counter screen (AID 743218); also: nearly all actives have a fitted effect of over 45% in size
Summary of the method: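 Cells were seeded, left 5 h at 37 C and 5% CO2, then dosed with compound in DMSO for 16 h. After the beta-lactamase FRET read, CellTiter-Glo was added and luminescence measured 30 min later.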

[14] = qHTS assay to identify small molecule antagonists of the farnesoid-X-receptor (FXR) signaling pathway - cell viability counter screen (AID 743221; active = well fitted cell-killing curve with a large enough effect in the repeat runs, not every such curve was filed as active; also: nearly all actives have a fitted effect of over 50% in size)
Summary of the method: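 GeneBLAzer FXR-UAS-bla HEK 293T cells, compound plus chenodeoxycholic acid (50 uM final), 16 h at 37 C. CellTiter-Glo added to the same wells after the beta-lactamase read; luminescence read after 30 min at room temperature as viability.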

[15] = target: Vitamin D3 receptor (Homo sapiens) (UniProt P11473); assay: qHTS assay to identify small molecule agonists of the vitamin D receptor (VDR) signaling pathway (AID 743222; calls by dose curve)
Summary of the method: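 Cells carrying a VDR-driven beta-lactamase reporter are seeded at 2,000 per well and rested 4 h. Compounds in DMSO are added for 16 h at 37C, and FRET substrate fluorescence is measured after 2 h at room temperature.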

[16] = target: Vitamin D3 receptor (Homo sapiens) (UniProt P11473); assay: qHTS assay to identify small molecule antagonists of the vitamin D receptor (VDR) signaling pathway (AID 743223; active = well fitted inhibition curve with a large enough effect in the signal ratio in the repeat runs, not every such curve was filed as active; the % refers to the signal ratio)
Summary of the method: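 VDR-bla cells were treated with compound plus 3 nM final 1alpha,25-dihydroxyvitamin D3 for 16 h at 37C. Beta-lactamase reporter read by B/G FRET substrate fluorescence after 2 h at room temperature. qHTS format.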

[17] = target: Aryl hydrocarbon receptor (Homo sapiens) (UniProt P35869); assay: qHTS assay to identify small molecule that activate the aryl hydrocarbon receptor (AhR) signaling pathway (AID 743085); also: nearly all actives have a fitted effect of over 15% in size; also: potency is read from the fitted curve at half-maximal effect;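 as to activation: HG2L7.5c1 human HepG2 liver cells with stably integrated DRE-driven firefly reporter; series mostly up to about 70 µM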
Summary of the method: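 HepG2 cells stably carrying a 20-DRE firefly luciferase reporter (HG2L7.5c1) treated with compound for 24 hr at 37C. Luciferase read by ONE-Glo luminescence, with CellTiter-Fluor viability read first.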

[18] = qHTS assay for small molecule agonists of the antioxidant response element (ARE) signaling pathway (AID 743202; active = well fitted activation curve with a large enough effect in the signal ratio in the repeat runs, not every such curve was filed as active; the % refers to the signal ratio)
Summary of the method: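 Steps: seed ARE-bla HepG2 cells (2,000/well); incubate 5 h at 37 C; add compounds by pin tool; incubate 16 h at 37 C; add FRET substrate; read fluorescence after 2 h at RT.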

[19] = target: Bile acid receptor (Homo sapiens) (UniProt Q96RI1); assay: qHTS assay to identify small molecule agonists of the farnesoid-X-receptor (FXR) signaling pathway (AID 743220; active = well fitted activation curve with a large enough effect in the signal ratio in the repeat runs, not every such curve was filed as active; the % refers to the signal ratio)
Summary of the method: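 FXR-UAS-bla HEK 293T cells carrying a UAS-driven beta-lactamase reporter were plated for 5 h at 37C/5% CO2, then exposed to DMSO-dissolved Tox21 10K compounds for 16 h at 37C. A LiveBLAzer B/G FRET substrate was loaded for 2 h at room temperature before fluorescence reading.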

Chain of Aryl hydrocarbon receptor (Homo sapiens) (P35869 whole entry, looked up): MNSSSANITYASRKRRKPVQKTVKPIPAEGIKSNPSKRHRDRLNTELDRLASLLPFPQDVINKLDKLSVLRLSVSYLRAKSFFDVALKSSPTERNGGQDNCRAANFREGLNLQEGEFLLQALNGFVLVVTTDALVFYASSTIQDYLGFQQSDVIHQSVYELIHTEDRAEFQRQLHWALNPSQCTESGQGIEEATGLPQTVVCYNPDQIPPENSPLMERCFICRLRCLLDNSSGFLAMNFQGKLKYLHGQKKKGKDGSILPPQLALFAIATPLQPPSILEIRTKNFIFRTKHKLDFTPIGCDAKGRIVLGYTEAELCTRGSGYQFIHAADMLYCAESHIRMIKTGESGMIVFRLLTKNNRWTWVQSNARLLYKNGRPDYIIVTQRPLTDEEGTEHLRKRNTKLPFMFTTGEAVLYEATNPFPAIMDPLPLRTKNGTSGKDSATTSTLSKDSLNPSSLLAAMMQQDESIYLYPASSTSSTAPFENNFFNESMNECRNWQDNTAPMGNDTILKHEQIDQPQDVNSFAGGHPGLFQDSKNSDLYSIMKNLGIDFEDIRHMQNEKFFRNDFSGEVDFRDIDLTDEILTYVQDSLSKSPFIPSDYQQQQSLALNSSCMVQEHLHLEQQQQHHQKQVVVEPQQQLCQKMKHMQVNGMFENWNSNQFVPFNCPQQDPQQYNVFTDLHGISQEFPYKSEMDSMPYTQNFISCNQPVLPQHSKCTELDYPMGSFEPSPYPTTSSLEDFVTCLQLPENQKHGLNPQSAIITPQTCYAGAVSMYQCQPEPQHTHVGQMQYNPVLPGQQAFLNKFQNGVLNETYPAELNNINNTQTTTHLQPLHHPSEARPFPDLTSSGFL
Chain of Peroxisome proliferator-activated receptor gamma (Homo sapiens) (P37231 whole entry, looked up): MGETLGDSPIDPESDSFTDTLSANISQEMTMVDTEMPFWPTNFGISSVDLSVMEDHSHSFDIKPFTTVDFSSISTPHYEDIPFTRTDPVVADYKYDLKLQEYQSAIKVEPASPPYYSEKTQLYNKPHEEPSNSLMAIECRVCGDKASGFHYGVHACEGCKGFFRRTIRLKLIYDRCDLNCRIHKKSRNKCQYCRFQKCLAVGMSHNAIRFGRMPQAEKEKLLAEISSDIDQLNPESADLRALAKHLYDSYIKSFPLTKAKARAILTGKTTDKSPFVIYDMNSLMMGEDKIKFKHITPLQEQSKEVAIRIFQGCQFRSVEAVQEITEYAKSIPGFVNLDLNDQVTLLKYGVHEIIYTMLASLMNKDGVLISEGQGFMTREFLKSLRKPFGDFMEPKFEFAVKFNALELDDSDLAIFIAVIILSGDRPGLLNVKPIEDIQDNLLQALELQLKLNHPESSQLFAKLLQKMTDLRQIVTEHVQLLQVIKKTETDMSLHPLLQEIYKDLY
Chain of Peroxisome proliferator-activated receptor delta (Homo sapiens) (Q03181 whole entry, looked up): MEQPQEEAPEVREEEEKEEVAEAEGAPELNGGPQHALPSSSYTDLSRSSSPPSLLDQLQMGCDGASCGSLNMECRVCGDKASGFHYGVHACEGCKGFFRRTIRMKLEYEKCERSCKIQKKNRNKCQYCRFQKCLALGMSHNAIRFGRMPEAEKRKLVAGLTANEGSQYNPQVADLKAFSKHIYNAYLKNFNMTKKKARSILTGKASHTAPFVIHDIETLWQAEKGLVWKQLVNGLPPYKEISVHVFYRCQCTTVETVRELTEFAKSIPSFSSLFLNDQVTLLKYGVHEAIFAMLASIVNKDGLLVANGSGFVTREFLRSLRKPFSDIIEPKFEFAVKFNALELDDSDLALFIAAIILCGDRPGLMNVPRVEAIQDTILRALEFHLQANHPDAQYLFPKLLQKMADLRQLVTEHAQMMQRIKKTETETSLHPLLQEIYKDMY
Chain of Vitamin D3 receptor (Homo sapiens) (P11473 whole entry, looked up): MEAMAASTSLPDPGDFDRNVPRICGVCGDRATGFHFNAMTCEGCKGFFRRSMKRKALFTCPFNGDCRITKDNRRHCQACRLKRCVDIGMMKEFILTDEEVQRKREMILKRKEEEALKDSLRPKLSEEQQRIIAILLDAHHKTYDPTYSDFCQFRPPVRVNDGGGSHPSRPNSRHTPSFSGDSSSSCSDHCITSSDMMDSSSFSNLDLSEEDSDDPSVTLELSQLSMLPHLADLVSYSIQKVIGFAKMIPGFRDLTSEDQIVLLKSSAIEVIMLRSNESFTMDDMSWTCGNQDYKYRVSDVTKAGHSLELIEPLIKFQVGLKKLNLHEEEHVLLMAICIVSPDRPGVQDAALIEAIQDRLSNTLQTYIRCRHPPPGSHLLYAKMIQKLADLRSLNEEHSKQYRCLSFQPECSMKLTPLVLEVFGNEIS
Chain of Bile acid receptor (Homo sapiens) (Q96RI1 whole entry, looked up): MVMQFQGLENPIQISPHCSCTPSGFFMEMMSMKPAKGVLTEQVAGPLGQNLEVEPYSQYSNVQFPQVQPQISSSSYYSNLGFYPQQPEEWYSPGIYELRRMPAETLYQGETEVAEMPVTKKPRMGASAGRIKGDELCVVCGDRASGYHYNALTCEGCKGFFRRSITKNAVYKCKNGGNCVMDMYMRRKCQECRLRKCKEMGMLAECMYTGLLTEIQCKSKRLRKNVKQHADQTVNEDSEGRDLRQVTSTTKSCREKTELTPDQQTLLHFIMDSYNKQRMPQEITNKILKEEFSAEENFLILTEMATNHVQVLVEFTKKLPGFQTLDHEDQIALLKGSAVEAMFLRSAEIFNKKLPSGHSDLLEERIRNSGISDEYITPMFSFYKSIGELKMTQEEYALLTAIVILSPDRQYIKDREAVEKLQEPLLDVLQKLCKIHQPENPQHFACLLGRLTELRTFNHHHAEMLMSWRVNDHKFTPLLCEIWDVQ

Structure (SMILES)	outcome [1]	outcome [2]	outcome [3]	Potency [4]	outcome [5]	outcome [6]	outcome [7]	outcome [8]	outcome [9]	outcome [10]	outcome [11]	Potency [12]	outcome [13]	outcome [14]	outcome [15]	outcome [16]	Potency [17]	Potency [18]	outcome [19]
[N-]=[N+]=[N-]	inactive	inactive	inactive	inactive	inactive	inactive	inactive	inactive	inactive	inactive	inactive	inactive	inactive	inactive	inactive	inactive			
CCCCN(CCCC)SN(C)C(=O)Oc1cccc2c1OC(C)(C)C2	inactive	inactive				inactive	inactive	inactive		inactive	inactive	inactive	inactive		inactive	inactive	inactive	inactive	
Clc1ccc(Cl)cc1	inactive	inactive		inactive	inactive	inactive	inactive	inactive		inactive	inactive	inactive	inactive		inactive	inactive	inactive	inactive	
CN(C)[C@@H]1C(=O)C(C(N)=O)=C(O)[C@@]2(O)C(=O)C3=C(O)c4c(O)cccc4[C@@](C)(O)[C@H]3C[C@@H]12	inactive	inactive			inactive	inactive	inactive	inactive	inactive	inactive	inactive	inactive	inactive				inactive		inactive
OCCN(CCO)CCO		inactive			inactive	inactive	inactive				inactive		inactive					inactive	
Nc1ccc(Oc2ccc(N)cc2)cc1	inactive	inactive		inactive	inactive	inactive	inactive	inactive		inactive	inactive	inactive	inactive	inactive			11 µM (active)	inactive	
CC(NC(C)(C)C)C(=O)c1cccc(Cl)c1 (stereo unspecified)	inactive	inactive			inactive	inactive	inactive		inactive		inactive		inactive	inactive	inactive	inactive	inactive	inactive	
